# The list is not random: actives were taken first. Their share in the collection is about 0.93%.
# MEP2 TOR yeast: alters MEP2-GFP fluorescence in TOR pathway yeast screen. S. cerevisiae MEP2-GFP strain, flow cytometry GFP, 3 h; 100% = DMSO control level. 330,000 tested, 0.51% active. GFP response vs DMSO, % at 10 µM;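 active = GFP response versus DMSO above a set limit, roughly screen mean plus 3 SD, cut at about 180% in these data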;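 also: median GFP fluorescence of the barcode-gated MEP2-GFP cells per well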
# RPL19A-GFP yeast: alters RPL19A-GFP fluorescence in TOR pathway yeast screen; S. cerevisiae RPL19A-GFP strain, flow cytometry, 3 h; hits give low values; percent response vs DMSO, % at 10 µM; 330,000 tested, 0.3% active;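 active = percent response vs DMSO below 50%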;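 also: median channel GFP fluorescence of the barcoded RPL19A-GFP strain; lower means less RPL19A-GFP as with rapamycin TOR inhibition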
# LAP4-GFP MLPCN: modulators of TOR pathway LAP4-GFP in S. cerevisiae; GFP response vs DMSO, % at 10 µM; 320,000 tested, 0.34% active; S. cerevisiae LAP4-GFP multiplex, flow cytometry GFP, 3 h; median GFP as percent of DMSO wells; AID 2023;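 active = GFP response vs DMSO above a set limit, about the screen mean plus 3 SD, cut at about 150% in these data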
# CIT2-GFP yeast: modulators of TOR pathway CIT2-GFP in S. cerevisiae; S. cerevisiae CIT2-GFP strain, flow cytometry, 3 h; 100 means same as DMSO wells; GFP response vs DMSO, % at 10 µM; 320,000 tested, 0.065% active; AID 2029;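 active = GFP response relative to DMSO above a set limit, near the screen mean plus 3 SD, cut at about 150% in these data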;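 also: ratio of well median GFP fluorescence to mean of DMSO wells on the plate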
# AGP1-GFP MLPCN: yeast TOR pathway AGP1-GFP modulation; S. cerevisiae AGP1-GFP multiplex flow cytometry, 3 h; GFP as percent of DMSO wells; GFP response vs DMSO, % at 10 µM; 320,000 tested, 0.02% active;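 active = GFP response relative to DMSO above a set limit, near screen average plus 3 SD, cut at about 150% in these data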;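 also: median GFP channel fluorescence of the gated AGP1 strain per well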
# LAP4 cherry2: second confirmation of modulators of TOR reporter LAP4-GFP in yeast; shares compounds with LAP4-GFP MLPCN; S. cerevisiae LAP4-GFP strain, flow cytometry GFP, 3 h; GFP response vs DMSO, % at 10 µM; 590 tested, 20% active;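 active = GFP signal as percent of the solvent control above about 150%, meaning raised reporter expression, limit read from the data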
# MEP2-GFP pick2: reconfirmed MEP2-GFP TOR pathway modulator in yeast; GFP response vs DMSO, % at 10 µM; AID 2622; shares compounds with LAP4-GFP MLPCN; S. cerevisiae MEP2-GFP strain, flow cytometry GFP, 3 h; 590 tested, 10% active;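 active = GFP signal above 150% of the solvent control wells, that is a rise of more than half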;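 also: median channel GFP fluorescence of all gated yeast cells per well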
# RPL19A-GFP pick2: second confirmation of modulators of TOR reporter RPL19A-GFP in yeast. 590 tested, 3% active. GFP response vs DMSO, % at 10 µM. AID 2623. S. cerevisiae RPL19A-GFP strain, flow cytometry GFP, 3 h; hits give low values; 100% means same as DMSO wells. shares compounds with LAP4-GFP MLPCN;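 active = under 65% GFP response relative to DMSO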;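 also: median GFP channel fluorescence per well over the all cells gate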
# CIT2 GFP CP2: yeast CIT2-GFP TOR reporter modulation, second cherry pick. shares compounds with LAP4-GFP MLPCN. S. cerevisiae CIT2-GFP strain, flow cytometry GFP, 3 h; DMSO control wells read 100%. GFP response vs DMSO, % at 10 µM. 590 tested, 8% active. AID 2624;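 active = GFP response vs DMSO above about 150%, limit read from the data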;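 also: median green fluorescence per well over all gated yeast cells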
# AGP1-GFP pick2: yeast AGP1-GFP TOR reporter modulation, second cherry pick; shares compounds with LAP4-GFP MLPCN; S. cerevisiae AGP1-GFP strain, flow cytometry GFP, 3 h; percent response vs DMSO, % at 10 µM; 590 tested, under 10 active;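 active = over 150 percent of DMSO response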;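 also: median GFP channel fluorescence over all cells without mother daughter split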
# s288c autofluor: counter-screen for compound autofluorescence in yeast s288c cells. 610 tested, under 10 active. fluorescence change (kMESF span) at 33 µM. S. cerevisiae s288c, 520 nm autofluorescence, flow cytometry, 3 h; hits give high values; zero means same as solvent-only cells. AID 2757. shares compounds with LAP4-GFP MLPCN;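 active = fluorescence span over the dose series, or activity score, above about 33, limit read from the data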
# s288c autofl DR: counter-screen for autofluorescence of TOR hits in yeast s288c | shares compounds with LAP4-GFP MLPCN | S. cerevisiae s288c parental, compound autofluorescence, flow cytometry, 3 h | fluorescence change (span) at 33 µM | 110 tested, under 10 active;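 active = fluorescence change span, or the activity score built from it, above 25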
# TORC1 bypass gr: wildtype yeast growth loss with TORC1 bypass cells unaffected; shares compounds with LAP4-GFP MLPCN; S. cerevisiae BY4741 spot growth rating, 48-72 h; hits give low values; growth rating (0-3) at 30 µM; 120 tested, under 10 active; AID 504456;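 active = growth rating at most 1 for wild type yeast while the TORC1 bypass strain still grows fully, rated 3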
# Numbers stand for hits; – = inactive; · = not tested or not shown; + = active, no number; [ ] = remark or other dose.
SMILES,MEP2 TOR yeast,RPL19A-GFP yeast,LAP4-GFP MLPCN,CIT2-GFP yeast,AGP1-GFP MLPCN,LAP4 cherry2,MEP2-GFP pick2,RPL19A-GFP pick2,CIT2 GFP CP2,AGP1-GFP pick2,s288c autofluor,others
Cn1ncc2c(O/N=C(\N)c3ccc(C(C)(C)C)cc3)ncnc21,–,–,188,–,–,·,·,·,·,·,–,
C/C(=N\Nc1ncnc2sc(C)c(C)c12)c1ccccn1,+,–,869,+,203,·,·,·,·,·,94,
O=C(/C=C/c1ccccn1)c1cc(Br)ccc1O,–,–,212.3,–,–,·,·,·,·,·,–,
CC1CCCCN1CCNC(=O)C1CCCN(S(=O)(=O)c2cccc3nsnc23)C1 (configuration not stated),–,–,–,–,–,·,·,·,·,·,·,
CC1CCCCN1CCCNC(=O)c1ccc2nc(N3CCCCC3)sc2c1 (configuration not stated),–,–,–,–,–,·,·,·,·,·,·,
CN1CCN(C(c2ccc(C(F)(F)F)cc2)c2ccc3cccnc3c2O)CC1 (configuration not stated),–,–,322,–,–,·,·,·,·,·,–,s288c autofl DR=–;TORC1 bypass gr=–
O=C(NCc1ccncc1)c1ccc(S(=O)(=O)Nc2ccccc2)cc1,–,–,–,–,–,·,·,·,·,·,·,
COc1ccccc1N1CCN(C(=O)CCc2nnc3ccc(N4CCCC4)nn23)CC1,–,–,–,–,–,·,·,·,·,·,·,
CCCCc1ccc(NC(=O)CC(C)=O)cc1,–,–,–,–,–,–,175,–,152,–,–,
COc1cc(N2C(=O)C=CC2=O)c(OC)cc1Cl,–,–,260,–,–,·,·,·,·,·,–,
O=C(/C=C/c1ccccn1)c1ccc(Br)cc1O,–,–,154.8,–,–,165.3,–,–,–,–,–,
O=C(O)CC(=O)Nc1cc(Cl)ccc1O,–,–,–,–,–,–,–,–,–,–,·,
OC(CNC1CCCC1)COc1ccc(-c2ccccc2)cc1 (configuration not stated),–,–,–,–,–,·,·,·,·,·,·,
O=C(NCCCNC(=O)c1ccccc1F)c1ccco1,–,–,–,–,–,·,·,·,·,·,·,
Cc1ccccc1OCCOC(=O)c1ccc(S(=O)(=O)N2CCCC2)cc1,–,–,–,158.2,–,–,–,–,–,–,–,
Cc1ccc(-c2ccc(C(=O)Nc3cccc(F)c3)o2)c2ccccc12,–,–,171,–,–,–,–,–,–,–,·,
CC(Oc1cccc(Cl)c1)C(=O)Nc1nc(-c2ccccn2)cs1 (configuration not stated),–,–,171,–,–,·,·,·,·,·,–,
O=C(/C=C/c1ccccc1Cl)c1ccccc(=O)c1O,–,–,–,–,–,162.3,221.8,–,–,–,–,
COCCCN1C(=O)C(=O)/C(=C(/O)c2ccc(S(=O)(=O)N3CCOCC3)cc2)C1c1ccc(OC)cc1 (configuration not stated),–,–,–,–,–,·,·,·,·,·,·,
O=C(CS(=O)c1ccccc1[N+](=O)[O-])Oc1ccc(Br)cc1 (configuration not stated),–,–,170,–,–,·,·,·,·,·,–,
Cc1nn(-c2ccccc2)c(Cl)c1/C=N/NC(=O)c1ccnn1C,–,–,–,–,–,·,·,·,·,·,·,
O=[N+]([O-])c1cnc(Sc2ccncn2)s1,–,–,262,–,–,·,·,·,·,·,–,
COc1ccc(-n2cc(C(=O)O)c(=O)cc2C)cc1,–,–,–,–,–,·,·,·,·,·,·,
N/C(Cc1ccc(Cl)cc1)=N\OC(=O)c1ccccc1,–,–,192,–,–,218,166,–,225,–,–,
Cc1[nH][nH]c(=O)c1C(c1ccccc1[N+](=O)[O-])C(C#N)C#N (configuration not stated),–,–,–,–,–,·,·,·,·,·,·,
SMILES,MEP2 TOR yeast,RPL19A-GFP yeast,LAP4-GFP MLPCN,CIT2-GFP yeast,AGP1-GFP MLPCN,LAP4 cherry2,MEP2-GFP pick2,RPL19A-GFP pick2,CIT2 GFP CP2,AGP1-GFP pick2,s288c autofluor,others
CCC1CCCCN1C(=O)C(=O)c1cn(CC(=O)N(CC)CC)c2ccccc12 (configuration not stated),–,–,–,181,–,–,–,–,–,–,·,
O=CNC(n1cnc2c(N3CCOCC3)ncnc21)C(Cl)(Cl)Cl (configuration not stated),–,–,–,–,–,·,·,·,·,·,·,
COc1cc(/C=C2/C(=O)c3cccc([N+](=O)[O-])c3C2=O)c(Br)cc1O,–,–,–,–,–,–,–,–,–,–,–,
Cc1cccc(NC(=S)NC2CC3CCCC(C2)N3Cc2cccs2)c1 (configuration not stated),–,–,–,–,–,·,·,·,·,·,·,
CC(Oc1cc2oc(=O)c3c(c2cc1Cl)CCCC3)C(=O)NCCN1CCOCC1 (configuration not stated),–,–,–,–,–,·,·,·,·,·,·,
COc1ccc(OC)c(S(=O)(=O)N2CCC(C(=O)N(C)Cc3ccccc3)CC2)c1,–,–,–,–,–,·,·,·,·,·,·,
Cc1[nH][nH]c(=O)c1C(c1ccc(-c2ccc(Cl)c(Cl)c2)o1)c1c(C)[nH][nH]c1=O,–,–,217,–,–,·,·,·,·,·,–,
Cc1ccc2nc3c(cc(C(=O)NCC4CCCO4)c(=N)n3C3CCCC3)c(=O)n2c1 (configuration not stated),–,–,–,–,–,–,–,–,–,–,·,
CCCc1cc(N2CCN(c3ccccn3)CC2)n2nc(C)c(-c3ccccc3)c2n1,–,–,–,–,–,·,·,·,·,·,–,
Cc1ccc(C)c(/C=C/C(=O)c2ccccc(=O)c2O)c1,–,–,–,–,–,–,167.7,–,151.6,–,–,
